Results taken from PubChem BioAssay (NCATS).
Where “and” joins values, the source holds several entries; their conditions need not be identical. Identical values can stand only once. Inconclusive results are not listed. A structure can be active in one record and inactive in another. Calls of active or inactive are those of the source. Unless noted, the call rests on the fitted dose curve.

Experiments:
[1] = Cell Viability - BJ (AID 421); settings: BJ fibroblast viability, qHTS;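 further: potency means the concentration at half of the fitted maximal effect; cells exposed to compound for 40 hours at 37 °C before readout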
Procedure, shortened: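 Normal human BJ foreskin fibroblasts, 1500/well in complete medium, treated 40 hr at 37 °C. Cellular ATP by CellTiter-Glo luminescence; normalized to DMSO and 100 uM tamoxifen, AC50 from Hill fit.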

[2] = Cell Viability - Jurkat (AID 426;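 active means dose-dependent loss of cell ATP signal giving a full or clear fitted curve, ranked by lower potency value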; further: potency means the concentration at half of the fitted maximal effect); settings: qHTS
Procedure, shortened: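 Luminescent ATP read-out (CellTiter-Glo, 20 min at room temperature) after 40 hr compound exposure at 37 °C of Jurkat E6-1 cells, 5000/well. Decreased ATP taken as cytotoxicity; AC50 from standard Hill equation.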

[3] = Cell Viability - Hek293 (AID 427;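 active means compounds whose dose-response curve shows a full or clear partial loss of cell viability, called from curve shape rather than a numeric limit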;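 further: potency means the concentration at half of the fitted maximal effect; cells exposed to compound for 40 hours at 37 °C before reading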); settings: qHTS
Procedure, shortened: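 HEK293 cells in complete medium were exposed to compound for 40 hr at 37 °C, then cellular ATP was read by CellTiter-Glo luminescence. Data were normalized to DMSO (basal) and 100 uM tamoxifen (100% inhibition), and AC50 came from Hill fits.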

[4] = Cell Viability - HepG2 (AID 433); settings: qHTS;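 further: potency means the concentration at half of the fitted maximal effect; potency for ATP loss meaning cytotoxicity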
Procedure, shortened: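 ATP luminescence (CellTiter-Glo) after 40 h compound exposure, 37 °C, HepG2, 1500 cells/well, complete medium. Normalized: DMSO = basal, 100 uM tamoxifen = 100% inhibition. AC50 via standard Hill equation.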

[5] = Cell Viability - MRC5 (AID 434); settings: MRC5 lung fibroblast viability, qHTS;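 further: potency means the concentration at half of the fitted maximal effect; potency reflects cytotoxicity seen as loss of intracellular ATP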
Procedure, shortened: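 Decrease in intracellular ATP, quantified by luciferase light output, reflects compound toxicity toward MRC5 cells exposed for 40 hr in complete culture medium. Concentration-response curves, scaled between DMSO and 100 uM tamoxifen, gave AC50 values.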

[6] = Cell Viability - SK-N-SH (AID 435); settings: SK-N-SH neuroblastoma cell viability qHTS; further: potency means the concentration at half of the fitted maximal effect
Procedure, shortened: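 CellTiter-Glo ATP luminescence, 20 min RT read; cells pre-plated 5 hr, compound 40 hr at 37 °C, 1500 cells/well, complete medium. Normalized DMSO = 0, 100 uM tamoxifen = 100% inhibition; Hill-fit AC50.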

[7] = biological target: Mitogen-activated protein kinase 10 (Mus musculus) (UniProt Q61831); assay: JNK3 AlphaScreen Assay (AID 530; active means well fitted curve in either direction with a large enough effect, not every such curve was filed as active;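 further: kinase came from lysate of stimulated human HepG2 cells; signal reports phosphorylation of biotinylated GST-cJun 1-79 at Ser73 with 10 µM ATP; on the % scale 0 is the no-effect control and ±100 the full control effect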); settings: JNK3 lysate, c-Jun phosphorylation; series mostly up to 57.1 µM
Procedure, shortened: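 Biotinylated GST-cJun(1-79) served as substrate for JNK3 in HepG2 lysates stimulated with IL-1beta and TNF-alpha. ATP was 10 uM final, pH 7.6. Ser73 phosphorylation was quantified by AlphaScreen (680 nm excitation).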

[8] = Cell Viability - N2a (AID 540; active means well fitted curve in the direction sought with a large enough effect; an effect the other way counts as inactive or inconclusive; further: nearly all actives have a fitted effect of over 45% in size; further: potency means the concentration at half of the fitted maximal effect;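 on activity change, negative = cytotoxicity: plate controls were DMSO alone for no effect and tamoxifen control for full effect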); settings: N2a mouse neuroblastoma cell viability; activity change, negative = cytotoxicity: at 92.2 µM (top of the series)
Procedure, shortened: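 N2a mouse neuroblastoma, 1500 cells/well, 5 hr settle; compound 40 hr, 37 °C; CellTiter-Glo 20 min RT; luminescence; Hill-fit AC50.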

[9] = Cell Viability - NIH 3T3 (AID 541; active means well fitted curve in the direction sought with a large enough effect; an effect the other way counts as inactive or inconclusive; further: potency means the concentration at half of the fitted maximal effect; nearly all actives have a fitted effect of over 25% in size); settings: NIH 3T3 cell viability, qHTS; activity change, negative = cytotoxicity: at 92.2 µM (top of the series)
Procedure, shortened: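 qHTS format; 40 hr compound exposure, 37 °C; CellTiter-Glo luminescence (cellular ATP) read-out after 20 min at RT. Decrease in ATP = cytotoxicity; AC50 from standard Hill fit.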

[10] = Cell Viability - HUV-EC-C (AID 542; active means well fitted curve in the direction sought with a large enough effect; an effect the other way counts as inactive or inconclusive; further: nearly all actives have a fitted effect of over 35% in size; further: potency means the concentration at half of the fitted maximal effect); settings: HUV-EC-C endothelial cell viability, qHTS; series mostly up to 92.2 µM
Procedure, shortened: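 Luminescent ATP read-out (CellTiter-Glo, 20 min room temperature) after 40 hr compound treatment of HUV-EC-C cells at 37 °C. Concentration-response data fitted with the standard Hill equation to give AC50; tamoxifen and doxorubicin served as positive controls.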

[11] = Cell Viability - H-4-II-E (AID 543; active means well fitted curve in the direction sought with a large enough effect; an effect the other way counts as inactive or inconclusive; further: nearly all actives have a fitted effect of over 35% in size; further: potency means the concentration at half of the fitted maximal effect); settings: H-4-II-E rat hepatoma viability; series mostly up to 92.2 µM
Procedure, shortened: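 qHTS, rat hepatoma H-4-II-E, 1500 cells/well; 40 hr compound exposure, 37 °C; CellTiter-Glo ATP luminescence after 20 min RT; AC50 by standard Hill fit.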

[12] = Cell Viability - SH-SY5Y (AID 544; active means well fitted curve in the direction sought with a large enough effect; an effect the other way counts as inactive or inconclusive; further: nearly all actives have a fitted effect of over 55% in size; further: potency means the concentration at half of the fitted maximal effect); settings: SH-SY5Y neuroblastoma cell viability; series mostly up to 92.2 µM
Procedure, shortened: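 SH-SY5Y, 1500 cells/well, 5 hr pre-incubation 37 °C; cpd 40 hr 37 °C; CellTiter-Glo 20 min RT; luminescence (ATP) read. qHTS concentration-response, Hill fit → AC50. Tamoxifen, doxorubicin as positive controls.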

[13] = Cell Viability - Mesenchymal (AID 546; active means well fitted curve in the direction sought with a large enough effect; an effect the other way counts as inactive or inconclusive;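 further: cells exposed to compound for 40 hours before reading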; further: potency means the concentration at half of the fitted maximal effect;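 on activity change, negative = cytotoxicity: 0% = DMSO only and -100% = 100 µM tamoxifen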); settings: mesenchymal cells viability, qHTS; activity change, negative = cytotoxicity: at 91.7 µM (top of the series)
Procedure, shortened: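 In this qHTS cytotoxicity format, glomerulus-derived human mesenchymal kidney cells received compound for 40 hr, then luciferase-based ATP quantitation. Concentration-response data were fitted with the Hill equation.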

[14] = AP1 Signaling Pathway (AID 357; active means well fitted curve in either direction with a large enough effect, not every such curve was filed as active;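 further: ME-180 reporter cells stimulated with EGF at its EC50 level; on the % scale 0 is the no-effect control and ±100 the full control effect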); settings: ME-180 AP-1-bla reporter, EGF-induced, beta-lactamase ratio, 5 h; series mostly up to 17.2 µM
Procedure, shortened: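 Beta-lactamase reporter under AP-1 response element, ME-180 background. Stimulus: EC50 EGF. Compound exposure 5 h, 37 °C. Detection: CCF4, 2.5 h RT, 460/530 nm. Values: AC50 from titration.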

[15] = biological target: Cytochrome P450 1A2 (Homo sapiens) (UniProt P05177); assay: p450-cyp1a2 (AID 410); settings: recombinant CYP1A2, luciferin-ME demethylation, luminescence; series mostly up to 25.6 µM; further: potency means the concentration at half of the fitted maximal effect;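 on activity change, negative = inhibition: -100% = full effect of reference inhibitor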
Procedure, shortened: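 20nM CYP1A2, 100uM Luciferin-ME (=Km), 100mM KPO4; cpd 10 min RT; +NADPH regen, 60 min RT; stop/detect 20 min; luminescence. Normalized to furafylline 57 uM = full inhibition.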

[16] = NFAT Signaling Pathway (AID 444; active means well fitted curve in either direction with a large enough effect, not every such curve was filed as active;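 further: carbachol stimulus at about its EC50 of 1 µM final; on the % scale 0 is the no-effect control and ±100 the full control effect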); settings: Jurkat NFAT-bla M1, carbachol, beta-lactamase ratio, 5 h
Procedure, shortened: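 Jurkat cells carrying an NFAT-driven β-lactamase reporter and co-transfected muscarinic M1 receptor were treated with compound plus carbachol (1 uM final, an EC50 level) for 5 h at 37 °C. CCF4 loading followed for 1 h at RT; 460/530 nm ratio gave %activity.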

[17] = biological target: Glucocorticoid receptor (Homo sapiens) (UniProt P04150); assay: GR-EFC Redistribution (AID 451); settings: CHO-K1 GR-EFC translocation, beta-gal luminescence, 2 h; further: potency means the concentration at half of the fitted maximal effect
Procedure, shortened: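 CHO-K1 cells stably expressing nuclear-localized β-gal enzyme acceptor and GR fused C-terminally to the enzyme donor fragment; ligand-driven nuclear translocation restores β-gal by complementation. Compounds titrated up to 46 uM final, 2 h at 37 °C; luminescence read.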

[18] = biological target: 3',5'-cyclic-AMP phosphodiesterase 4B (Homo sapiens) (UniProt Q07343); assay: qHTS Assay for Inhibitors of PDE-IV (AID 607; active means well fitted activation curve with a large enough effect in the main read-out, with a control signal flat, not every such curve was filed as active; further: % of control where 0% means no effect); settings: HEK293 ACTOne CNG channel cells, membrane potential fluorescence; series mostly up to 22.9 µM
Procedure, shortened: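 HEK293 ACTOne cells with CNG channel (1000/well), endogenous PDE4; membrane potential dye, compounds up to 22.9 uM final. Fluorescence Ex 535/Em 590; RO 20-1724 (100 uM final) as reference.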

[19] = Stat Signaling Pathway (AID 446; active means well fitted curve in either direction with a large enough effect, not every such curve was filed as active;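 further: ME-180 cervical cancer cells given 40 pM IL-6 alongside compound; SIE-controlled beta-lactamase reporter measured as 460/530 nm FRET emission ratio; on the % scale 0 is the no-effect control and ±100 the full control effect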); settings: ME-180 (cervical carcinoma) SIE beta-lactamase reporter, IL-6 stimulated, 5 h; series mostly up to 17.2 µM
Procedure, shortened: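 Normalization used AC90 stimulation (300 pM IL-6) and AC90 inhibition (125 nM pan-JAK inhibitor at 40 pM IL-6). The underlying signal is SIE-driven beta-lactamase in ME-180 cells after 5 h IL-6 exposure with compound.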

[20] = Cell Viability - Renal Proximal Tubule (AID 545; active means well fitted curve in the direction sought with a large enough effect; an effect the other way counts as inactive or inconclusive; further: nearly all actives have a fitted effect of over 40% in size; further: potency means the concentration at half of the fitted maximal effect;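 on activity change, negative = cytotoxicity: 0% = DMSO only and -100% = 100 µM tamoxifen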); settings: renal proximal tubule cells viability; series mostly up to 91.7 µM
Procedure, shortened: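 Rat kidney proximal tubule cells, freshly isolated; 1000 cells/well, 5 hr settle, compound 40 hr 37 °C. CellTiter-Glo 20 min RT, luminescence read. AC50 by standard Hill fit.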

Chain of Glucocorticoid receptor (Homo sapiens) (P04150 whole entry, looked up, the tested form may be a part): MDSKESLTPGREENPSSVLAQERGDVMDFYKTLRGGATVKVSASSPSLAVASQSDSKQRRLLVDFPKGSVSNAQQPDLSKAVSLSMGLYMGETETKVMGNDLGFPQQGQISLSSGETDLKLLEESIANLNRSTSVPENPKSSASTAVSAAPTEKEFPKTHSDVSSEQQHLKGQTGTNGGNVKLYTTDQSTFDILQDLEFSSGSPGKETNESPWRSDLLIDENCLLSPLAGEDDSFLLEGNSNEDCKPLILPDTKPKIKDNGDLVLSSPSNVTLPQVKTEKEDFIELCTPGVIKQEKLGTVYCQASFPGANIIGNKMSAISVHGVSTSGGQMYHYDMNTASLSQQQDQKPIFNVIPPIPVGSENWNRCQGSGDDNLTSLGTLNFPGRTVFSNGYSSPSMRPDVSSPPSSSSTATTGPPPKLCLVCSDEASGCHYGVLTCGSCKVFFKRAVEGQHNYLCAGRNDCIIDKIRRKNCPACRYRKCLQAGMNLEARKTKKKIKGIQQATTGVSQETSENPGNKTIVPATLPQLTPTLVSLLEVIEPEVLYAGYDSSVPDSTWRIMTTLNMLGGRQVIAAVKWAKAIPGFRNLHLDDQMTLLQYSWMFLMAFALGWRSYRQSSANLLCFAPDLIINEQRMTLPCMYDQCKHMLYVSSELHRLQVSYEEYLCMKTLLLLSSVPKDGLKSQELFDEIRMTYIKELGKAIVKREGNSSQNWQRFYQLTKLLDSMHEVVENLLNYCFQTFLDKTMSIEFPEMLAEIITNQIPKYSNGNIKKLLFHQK
Chain of Cytochrome P450 1A2 (Homo sapiens) (P05177 whole entry, looked up): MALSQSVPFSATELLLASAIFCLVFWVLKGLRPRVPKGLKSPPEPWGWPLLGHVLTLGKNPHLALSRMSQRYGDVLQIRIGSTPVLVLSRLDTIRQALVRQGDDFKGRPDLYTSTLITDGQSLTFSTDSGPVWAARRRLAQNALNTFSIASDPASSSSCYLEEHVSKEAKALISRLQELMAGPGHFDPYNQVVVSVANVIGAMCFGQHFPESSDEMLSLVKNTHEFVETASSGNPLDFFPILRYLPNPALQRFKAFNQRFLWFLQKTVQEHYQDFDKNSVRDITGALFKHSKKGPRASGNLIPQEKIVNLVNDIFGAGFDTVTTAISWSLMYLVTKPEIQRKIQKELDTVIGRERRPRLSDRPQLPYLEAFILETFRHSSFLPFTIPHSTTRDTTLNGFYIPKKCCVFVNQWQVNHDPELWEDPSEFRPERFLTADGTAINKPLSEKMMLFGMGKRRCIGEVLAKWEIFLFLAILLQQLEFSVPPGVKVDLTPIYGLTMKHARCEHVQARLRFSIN
Chain of 3',5'-cyclic-AMP phosphodiesterase 4B (Homo sapiens) (Q07343 whole entry, looked up): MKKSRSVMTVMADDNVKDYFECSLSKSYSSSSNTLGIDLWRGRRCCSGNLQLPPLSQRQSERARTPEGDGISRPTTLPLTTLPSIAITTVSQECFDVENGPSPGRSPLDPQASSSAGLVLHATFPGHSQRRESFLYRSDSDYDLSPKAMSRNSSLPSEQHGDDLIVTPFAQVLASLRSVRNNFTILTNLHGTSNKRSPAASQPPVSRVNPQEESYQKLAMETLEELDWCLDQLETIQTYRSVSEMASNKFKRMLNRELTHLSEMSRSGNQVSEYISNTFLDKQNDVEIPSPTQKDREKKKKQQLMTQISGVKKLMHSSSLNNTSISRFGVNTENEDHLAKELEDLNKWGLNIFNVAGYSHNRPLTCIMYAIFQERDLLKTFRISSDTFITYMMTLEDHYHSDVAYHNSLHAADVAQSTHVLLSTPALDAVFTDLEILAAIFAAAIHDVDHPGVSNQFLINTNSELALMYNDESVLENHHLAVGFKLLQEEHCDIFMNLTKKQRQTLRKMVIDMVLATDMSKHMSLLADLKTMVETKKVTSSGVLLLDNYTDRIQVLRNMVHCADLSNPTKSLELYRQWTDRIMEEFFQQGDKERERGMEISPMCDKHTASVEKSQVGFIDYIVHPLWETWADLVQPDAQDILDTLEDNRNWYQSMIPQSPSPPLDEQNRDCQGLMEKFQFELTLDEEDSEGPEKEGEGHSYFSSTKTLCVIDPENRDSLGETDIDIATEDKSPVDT

C[C@@H]1C[C@@H]([C@H](O)CC2CC(=O)NC(=O)C2)C(=O)[C@@H](C)C1
active: Potency [2] 301 nM and 142 nM | Potency [3] 129 nM and 167 nM | Potency [8] 0.126 µM | Potency [9] 100 nM and 126 nM | Potency [10] 0.1 µM | Potency [11] 126 nM and 100 nM | Potency [13] 79.4 nM and 50.1 nM
63.1 nM (active) and inactive: Potency [12]
inactive: Potency [1] > 92 µM | Potency [4] > 92 µM | Potency [5] > 92 µM | Potency [6] > 92 µM | outcome [7]

O=C(O)c1nn(Cc2ccc(Cl)cc2Cl)c2ccccc12
inactive: outcome [14] | Potency [15] | activity change, negative = inhibition ([16]; at 38 µM (top of the series)) -9.69% | Potency [17] > 46 µM | outcome [7] | outcome [18]

COC(=O)C1=CCCN(C)C1
inactive: outcome [14] | Potency [15] | outcome [19] | Potency [17] > 46 µM and > 20.6 µM | outcome [7] | outcome [18]

CCC(=O)O[C@H]1CC[C@H]2[C@@H]3CCC4=CC(=O)CC[C@]4(C)[C@H]3CC[C@]12C
inactive: outcome [14] | Potency [15] | outcome [19] | Potency [17] > 20.6 µM | outcome [7]

Cc1ccc(O)cc1
inactive: outcome [7]

CNC(=O)Oc1cccc2ccccc12
inactive: Potency [1] > 92 µM | Potency [3] > 92 µM | Potency [4] > 92 µM | Potency [5] > 92 µM | Potency [6] > 92 µM | outcome [7] | Potency [8] | Potency [10] | Potency [11] | Potency [20] | Potency [13]

CC(C)[N+](C)(CCC(C(N)=O)(c1ccccc1)c1ccccc1)C(C)C
inactive: outcome [14] | Potency [15] | outcome [19] | Potency [17] > 20.6 µM | outcome [7] | outcome [18]

OC(c1ccccc1)(c1ccccc1)C1CCNCC1
inactive: outcome [14] | Potency [15] | outcome [19] | Potency [17] > 20.6 µM | outcome [7] | outcome [18]

CN1[C@@H]2CC[C@H]1CC(OC(=O)c1cc(Cl)cc(Cl)c1)C2 (stereo partly specified)
inactive: outcome [14] | Potency [15] | outcome [19] | Potency [17] > 46 µM | outcome [7] | outcome [18]

CC[n+]1c(-c2ccccc2)c2cc(N)ccc2c2ccc(N)cc21
active: Potency [2] 26.8 µM | activity change, negative = cytotoxicity [8] -81.5% | Potency [13] 31.6 µM
inactive: Potency [5] > 92 µM | Potency [6] > 92 µM

CN(C)C(=S)SSC(=S)N(C)C
inactive: outcome [7]
active: Potency [2] 12.5 µM | Potency [3] 14.5 µM | Potency [4] 66.9 µM | Potency [5] 13.2 µM | Potency [6] 8.36 µM | Potency [8] 5.01 µM | Potency [10] 15.8 µM | Potency [11] 3.98 µM | Potency [12] 15.8 nM | Potency [20] 20 µM | activity change, negative = cytotoxicity [13] -103%

Oc1ccc2[nH]cc(CCCCN3CC=C(c4ccccc4)CC3)c2c1
inactive: Potency [17] > 46 µM | outcome [18]
active: Potency [15] 31.6 µM

NC(=O)CN1CCCC1=O
inactive: outcome [14] | Potency [15] | activity change, negative = inhibition ([16]; at 17.2 µM (top of the series)) -0.917% | activity change, negative = inhibition ([16]; at 38 µM (top of the series)) 1.7% | outcome [19] | Potency [17] > 46 µM and > 20.6 µM | outcome [7] | outcome [18]

Clc1ccc(CSC(Cn2ccnc2)c2ccc(Cl)cc2Cl)cc1 (stereo unspecified)
inactive: outcome [14]

O=C1NCN(c2ccccc2)C12CCN(CCCOc1ccc(F)cc1)CC2
inactive: Potency [17] > 46 µM | outcome [7]
